# Inconclusive results are not listed. Values without a mark were called inactive. Calls follow the shape of the dose curve; as a rule, active = well fitted cell-killing curve with a large enough effect; inconclusive = small, poorly fitted or top-dose-only effect, or effect the other way; inactive = flat fitted curve, though single readings scatter.
# Tested on: Hek293T
# Assay: Primary qHTS to identify gynecologic anti-cancer compounds using libraries of approved drugs and bioactive compounds (AID 1345084); also: nearly all actives have a fitted effect of over 55% in size
# Settings: Gynecologic cancer cell panel viability, ATPlite luminescence, 48 h, control line for the selectivity index; series mostly up to 57.5 µM; activity change, negative = cytotoxicity: at the top concentration
# Method in brief: (§1)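 In this quantitative HTS, cell killing is estimated from loss of ATP-dependent luciferase light. Cells see five compound concentrations over a 48 h exposure.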
# % is scaled to controls: 0 for no effect and ±100 for the full control effect.
row,Structure (SMILES),"activity change, negative = cytotoxicity"
1,CCC/C=C/C=C/C1CC(O)C2(O)C(=O)OCC12 (stereo unspecified),11.3%
2,C[C@H]1CC[C@@]2(OC1)O[C@H]1CC3[C@@H]4CC[C@@H]5C[C@@H](O[C@@H]6O[C@H](CO)[C@@H](O[C@@H]7O[C@H](CO[C@@H]8OC[C@@H](O)[C@H](O)[C@H]8O)[C@@H](O[C@@H]8O[C@H](CO)[C@H](O)[C@H](O)[C@H]8O)[C@H](O)[C@H]7O)[C@H](O)[C@H]6O)CC[C@]5(C)C4CC[C@]3(C)[C@H]1[C@@H]2C (stereo partly specified),-0.448% [at 11.6 µM]
3,CC(C)(C)c1ccc(C(=O)Nc2cc(Cl)c(Br)cc2C(=O)O)cc1,-15.6%
4,C=C1CCC2C(C)(C)CCCC2(C)C1CC/C(C)=C\CO (stereo unspecified),-11.9%
5,CCCCCc1ccc(/C=C/C(=O)Nc2cc(Cl)ccc2C(=O)O)cc1,-1.25%
6,O=C(N[C@H](Cc1cscn1)C(=O)N[C@@H](CC1CCCCC1)[C@@H](O)[C@@H](O)C1CC1)c1nc2ccccc2[nH]1,-1.52%
7,O=C(Nc1nnc(-c2ccc3c(c2)OCCO3)o1)C1CCCCC1,-18.2%

# Tested on: JEG-3
# Assay: as above
# Settings: Gynecologic cancer cell panel viability, ATPlite luminescence, 48 h; series mostly up to 57.5 µM; activity change, negative = cytotoxicity: at the top concentration
# Method in brief: as §1
row,Structure (SMILES),"activity change, negative = cytotoxicity"
1,CCNC1(C(N)=O)CN(c2nc(C)nc3c(-c4ccc(Cl)cc4)c(-c4ccccc4Cl)nn23)C1,-4.03%
2,O=C([C@@H]1CCCN(c2ccc3[nH]c(C4(n5cc(Cl)cn5)CC4)nc3n2)C1)N1CCCC1,6.62%
3,Cn1ccc(NC(=O)c2cc(Oc3ccc(C(=O)N4CCC4)c(F)c3)c3c(c2)OC(C)(C)C3)n1,2.5%
4,CC1(CO)CC2C(O)C3=C(CC(C)(O)C2C1)C(=O)OC3 (stereo unspecified),3.92%
5,C[C@@H]1O[C@@H](O[C@H]2[C@@H]3C=CO[C@@H](O[C@@H]4O[C@H](CO)[C@@H](O)[C@H](O)[C@H]4O)[C@@H]3[C@@]3(CO)O[C@@H]23)[C@H](O)[C@H](OC(=O)/C=C/c2ccccc2)[C@H]1O,-1.92% [at 25.3 µM]
6,CC(=O)O[C@@H]1CC2C(/C=C(\C)C(=O)[C@@]3(O)C[C@@H](C)[C@H](OC(=O)c4ccccc4)C3/C=C/1C)C2(C)C (stereo partly specified),-0.0958% [at 25.3 µM]
7,COCCCNC(=O)c1ccc(Cn2c(=O)c3ccccc3n(Cc3ccc(C(C)C)cc3)c2=O)cc1,10.2%
8,Cc1ccc(C(C)C)c(O[C@@H]2O[C@H](CO)[C@@H](O)[C@H](O)[C@H]2O)c1,12.9% [at 38.5 µM]
9,O=C(Nc1ccccc1)N1CCC(Cc2cnc3ccccc3c2)CC1,5.54%
10,CN(C)CCOc1cc(NS(=O)(=O)c2c(Cl)cc(C(F)(F)F)cc2Cl)ccc1Cl,-1.15%
11,COc1ccc(NC(=O)C2C[C@H](C)CC[C@H]2C(C)C)cc1 (stereo partly specified),10.1%
12,Cc1noc(-c2ccc(-c3ccc(CC(=O)O)cc3)cc2)c1NC(=O)O[C@H](C)c1ccccc1Cl,5.46%
13,Cc1cccc(N2CCN(C(=O)c3cc(S(=O)(=O)N(C)C)ccc3N3CCCC3)CC2)c1C,-0.161%
14,C[C@]12CC[C@@H]3c4ccc(O)c(O)c4CC[C@H]3[C@@H]1CCC2=O,-20.2%
15,O=C(Nc1ccccc1)c1ccc(Nc2nnc(-c3ccc(O)cc3)c3ccccc23)cc1,-1.67%
16,CC1(NC(=O)c2ccc(C#Cc3cccc(F)c3)cn2)COC1,1.84%
17,COc1ccc(S(=O)(=O)N2CCC[C@H]2C(=O)Nc2cc(C)cc(C)c2)cc1,0.511%
18,COc1cc(C2OC(c3ccc(OC)c(OC)c3)C(C)C2C)ccc1O (stereo unspecified),10.4% [at 38.5 µM]
19,C#CCCCn1cc(-c2cccc3c2N[C@H](C)CC(=O)N3)cn1,-12.5%
20,CC(=O)O[C@@H]1[C@@H](O)[C@H](O[C@@H]2[C@@H](O)[C@@H](O)[C@H](O[C@H]3[C@H](O[C@H]4[C@H](O[C@H]5CC[C@@]6(C)C(CC[C@]7(C)C6CC=C6[C@@H]8CC(C)(C)CC[C@]8(C(=O)O)CC[C@]67C)[C@]5(C)CO)O[C@H](CO)[C@@H](O)[C@@H]4O)OC[C@@H](O)[C@@H]3O)O[C@H]2C)OC[C@H]1O (stereo partly specified),13.7% [at 11.6 µM]

row,Structure (SMILES),"activity change, negative = cytotoxicity"
1,CCC/C=C/C(=O)O[C@H]1CC(C)(C)CC2[C@@]13[C@H](O)C[C@]1(C)[C@@]2(CCC2[C@@]4(C)CC[C@H](O[C@@H]5O[C@H](C(=O)O)[C@@H](O)[C@H](O[C@@H]6O[C@H](CO)[C@H](O)[C@H](O)[C@H]6O[C@@H]6O[C@@H](C)[C@H](O)[C@@H](O)[C@H]6O[C@@H]6OC[C@](O)(CO)[C@H]6O)[C@H]5O[C@@H]5O[C@H](CO)[C@H](O)[C@H](O)[C@H]5O)C(C)(C)C4CC[C@]21C)O[C@H]3O (stereo partly specified),15.7% [at 6.55 µM]
2,Cc1ccc(-c2ncc[nH]2)cc1NC(=O)c1ccc(OCc2ccccn2)cc1,-12.1%
3,COc1cc(CCc2ccc(OCC=C(C)C)cc2)cc(OC)c1OC,2.62% [at 38.5 µM]
4,CNC(=O)COC(=O)N1CCC(CCc2ccc(Cl)cc2)CC1,11.9%
5,COC1C=C(C)C(O)(CO)C2(C)CCCC(C)(C)C12 (stereo unspecified),2.88%
6,O=C(O)c1ccc(S(=O)(=O)N(Cc2ccc(OC(F)(F)F)cc2)c2ncc(C(F)(F)F)cc2Cl)cc1,-3.55%
7,C=C(C)C(=O)O[C@H]1[C@H]2C(=C)C(=O)O[C@@H]2/C=C(\CO)CC/C=C(/C=O)[C@@H]1O,6.8% [at 38.5 µM]
8,C=C[C@]1(C)C[C@H](O)[C@H]2C(=C)C(=O)O[C@@H]2[C@H]1C(=C)CO,-1.5%
9,COC(=O)c1ccnc(-c2cc(C(=O)Nc3ccc(C4(N)CC4)cc3)ccn2)c1,9.62%
10,O=C(Nc1ccc2[nH]c(=O)oc2c1)C(=O)N1CCC(Cc2ccc(F)cc2)CC1,-0.181%
11,O=C(Nc1cccnn1)N1CCN(c2nccc(-c3ccc(F)c(F)c3)n2)CC1,4.44% [at 116 µM]
12,O=C(Nc1cc(C(F)(F)F)ccc1N1CCCCC1)c1ccncc1,6.63%
13,CCC/C=C/C=C/C1CC(O)C2(O)C(=O)OCC12 (stereo unspecified),6.24%
14,C[C@H]1CC[C@@]2(OC1)O[C@H]1CC3[C@@H]4CC[C@@H]5C[C@@H](O[C@@H]6O[C@H](CO)[C@@H](O[C@@H]7O[C@H](CO[C@@H]8OC[C@@H](O)[C@H](O)[C@H]8O)[C@@H](O[C@@H]8O[C@H](CO)[C@H](O)[C@H](O)[C@H]8O)[C@H](O)[C@H]7O)[C@H](O)[C@H]6O)CC[C@]5(C)C4CC[C@]3(C)[C@H]1[C@@H]2C (stereo partly specified),-1.5% [at 11.6 µM]
15,CC(C)(C)c1ccc(C(=O)Nc2cc(Cl)c(Br)cc2C(=O)O)cc1,10.2%
16,C=C1CCC2C(C)(C)CCCC2(C)C1CC/C(C)=C\CO (stereo unspecified),2.18%
17,CCCCCc1ccc(/C=C/C(=O)Nc2cc(Cl)ccc2C(=O)O)cc1,-17.1%
18,O=C(N[C@H](Cc1cscn1)C(=O)N[C@@H](CC1CCCCC1)[C@@H](O)[C@@H](O)C1CC1)c1nc2ccccc2[nH]1,-7.1%
19,O=C(Nc1nnc(-c2ccc3c(c2)OCCO3)o1)C1CCCCC1,0.291%
